Data as given in PubChem BioAssay (Tox21).
Inconclusive results are not listed. A call without a number means that no potency is given here. Values without a mark were called inactive. The source made the active and inactive calls. The call rests on the fitted dose curve; in most records, active means well fitted cell-killing curve with a large enough effect in the repeat runs; inconclusive means weak or mixed curves, or effect the other way; inactive means flat fitted curve, though single readings scatter.

assay: qHTS assay to identify small molecule agonists of the constitutive androstane receptor (CAR) signaling pathway - cell viability counter screen (AID 1224836); conditions: HepG2-CYP2B6-hCAR viability, CellTiter-Fluor, 23 h, PK11195 added to every well; series mostly up to 92.4 µM; further: nearly all actives have a fitted effect of over 45% in size
Excerpt: U.S. Tox21 Program National Center for Advancing Translational Sciences [NCATS] NIH Chemical Genomics Center [NCGC] U.S. Environmental Protection Agency [EPA] National Institutes of Environmental Health Sciences [NIEHS] National Toxicology Program [NTP] U.S. Food and Drug Administration [FDA] Tox21 Assay Overview: The constitutive androstane receptor (CAR) is a nuclear receptor which regulates multiple drug metabolizing enzymes (DMEs) and transporters. Activating CAR will generally increase the transcription and subsequent translation of CYP2B6 and CYP3A4. These two DMEs represent about 50% of the drug metabolizing potential in the body. […] Recently, there have also been studies performed indicating CARs role in energy metabolism and cancer therapy. Therefore, inducing CARs activity could have a potential effect on diabetes and cancer. Identifying environmental toxins and compounds which modulate CAR, through the use of the Tox21 10K compound collection, will be an important step in determining the toxicity and potential therapeutic effects these factors will have on the human body. To differentiate true CAR agonists from cytotoxic substances, the assay is multiplexed with a cell viability assay.
Tox21 Assay Protocol Summary: A double-stable (hCAR and CYP2B6-2.2kb) transfected cell line, derived from human hepatoma (HepG2) cells, was utilized for the duration of the quantitative high-throughput screens. The HepG2-CYP2B6-hCAR cells were dispensed at 2500 cells/4 uL/well in 1536-well white solid bottom plates using a Multidrop Combi. After the assay plates were incubated at 37 C/5% CO2 for 4 hrs, 23 nL of compounds at 15 concentrations (from 5-48 columns) or positive control (from 1 to 4 columns) were transferred to the assay plates using a Pintool station. One uL of PK11195 (final concentration = 0.75 uM) was added, using a Flying Reagent Dispenser, inside each well. After a 23 hr incubation period at 37 C/5% CO2, 1 uL of CellTiter-Fluor reagent was added into each well of the assay plates using a Flying Reagent Dispenser. The fluorescence intensity in the plates was then measured using a ViewLux plate reader.
Potency means the concentration at half of the fitted maximal effect.

| SMILES | Potency | viability change, negative = cytotoxic |
| --- | --- | --- |
| COc1ccc(C(=O)c2cccc(O)c2)c(OC)c1 | inactive | – |
| CO[Si](C)(OC)OC | inactive | – |
| CC(C)=CC=O | inactive | – |
| CC1(C)O[C@@H]2C[C@H]3[C@@H]4CCC5=CC(=O)C=C[C@]5(C)[C@H]4[C@@H](O)C[C@]3(C)[C@]2(C(=O)CO)O1 | inactive | – |
| CNC(=O)N(c1ccccc1)c1ccccc1 | inactive | – |
| CCc1cccc(N(C)C(N)=Nc2cccc3ccccc23)c1 | inactive | – |
| C=CCCCCCCCCCCCCCCCC | – | -0.127% [at 8.39 µM] |
| CN1CCN(c2c(F)cc3c(=O)c(C(=O)O)cn4c3c2OCN4C)CC1 | – | 0.256% [at 19 µM] |
| N#C/C(=C1\SCC(c2ccccc2Cl)S1)n1ccnc1 (stereo not given) | inactive | – |
| CCCCCCCCCCCC[N+](C)(C)CCCS(=O)(=O)[O-] | inactive | – |
| OCCSc1ccccc1 | inactive | – |
| CCCCCCCCCCCCCCCCBr | – | 0.618% [at 19 µM] |
| CC(C)(C)CC(C)(C)c1ccc(OCCO)cc1 | 48.3 µM (active) | – |
| CCOC(=O)OCC | inactive | – |
| O=C1OCCN1/N=C/c1ccc([N+](=O)[O-])o1 | inactive | – |
| Brc1cc(-c2ccc(Br)c(Br)c2Br)cc(Br)c1Br | inactive | – |
| Cc1c(C(=O)NN2CCCCC2)nn(-c2ccc(Cl)cc2Cl)c1-c1ccc(Cl)cc1 | inactive | – |
| Nc1ccc(Cl)cc1[N+](=O)[O-] | inactive | – |
| CCCCC1C(=O)N(c2ccccc2)N(c2ccc(O)cc2)C1=O (stereo not given) | inactive | – |
| O=C(/C=C/c1ccccc1)OCCCc1ccccc1 | inactive | – |

| SMILES | Potency | viability change, negative = cytotoxic |
| --- | --- | --- |
| CO/N=C1\CN(c2nc3c(cc2F)c(=O)c(C(=O)O)cn3C2CC2)CC1CN (stereo not given) | inactive | – |
| CCCCC(=O)O[C@]1(C(=O)CO)CC[C@H]2[C@@H]3CCC4=CC(=O)CC[C@]4(C)[C@H]3[C@@H](O)C[C@@]21C | inactive | – |
| Oc1ccc(Nc2ccccc2)cc1 | inactive | – |
| CC1CC(=O)NN=C1c1ccc(NCC(C)(C)NCC(O)COc2cc(Cl)ccc2C#N)cc1 (stereo not given) | inactive | – |
| c1cnc2c(n1)CCCC2 | inactive | – |
| CCc1c2c(nc3ccc(OC(=O)N4CCC(N5CCCCC5)CC4)cc13)-c1cc3c(c(=O)n1C2)COC(=O)[C@]3(O)CC | inactive | – |
| O=C(O)C(Cc1cc(I)c(O)c(I)c1)c1ccccc1 (stereo not given) | inactive | – |
| Cc1ccnc2ccccc12 | inactive | – |
| CCC1(C)CC(=O)NC1=O (stereo not given) | inactive | – |
| CC1(C)C2=CCCC(C)(C)[C@]23CC[C@H]1C3 | inactive | – |
| CCC(C(=O)OCCN(CC)CC)c1ccccc1 (stereo not given) | inactive | – |
| O=C(N[C@@H](c1ccccc1)[C@@H]1CCCCN1)c1cccc(C(F)(F)F)c1Cl | 61.1 µM (active) | – |
| C=CCOC(=O)/C=C\C(=O)OCC=C | inactive | – |
| CC(C)(O)c1ccccc1CC[C@@H](SCC1(CC(=O)O)CC1)c1cccc(/C=C/c2ccc3ccc(Cl)cc3n2)c1 | inactive | – |
| Cn1c(=O)c2c(ncn2CC(=O)O)n(C)c1=O | inactive | – |
| O=C(Nc1ccc([N+](=O)[O-])cc1)Nc1ccc([N+](=O)[O-])cc1 | inactive | – |
| CCCCN(CCCC)C(=S)SSC(=S)N(CCCC)CCCC | inactive | – |
| C[C@@H]1C[C@H]2[C@@H]3CCC4=CC(=O)C=C[C@]4(C)[C@@]3(F)[C@@H](O)C[C@]2(C)[C@H]1C(=O)CO | inactive | – |
| CC#N | inactive | – |
| COC(=O)Nc1nc2ccc(C(=O)c3cccs3)cc2[nH]1 | 11.9 µM (active) | – |
